Source: PubChem BioAssay
HP1b chromo inh – HTS for Inhibitors of HP1-beta Chromodomain Interactions with Methylated Histone Tails; Chromobox protein homolog 1 (Homo sapiens), P83916; AlphaScreen HP1-beta / biotin-H3K9me3 peptide binding; Potency, µM (titrated, usually from 114 µM), for inactives: top-dose activity change, negative = inhibition, most hits filed as inhibitors; hit rate 0.56% among 390,000; AID 540317, 2011; note: nearly all actives have a fitted effect of over 70% in size
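HP1-beta protein (50 nM final) preincubated 30 min at room temperature with biotinylated H3(1-18)K9me3 peptide (50 nM) in PBS pH 7.4, 0.01% Tween-20, then compound added for 30 min. AlphaScreen streptavidin donor/nickel chelate acceptor beads (10 ug/mL final), 30 min dark, luminescence read.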
L3MBTL1 inh – qHTS Assay for the Inhibitors of L3MBTL1; Lethal(3)malignant brain tumor-like protein 1 (Homo sapiens), Q9Y468; Potency, µM (series often up to 57.1 µM), for inactives: at the highest dose activity, negative = inhibition, hits mostly inhibitors; hit rate 0.66% among 230,000; AlphaScreen L3MBTL1–H3K9me1 peptide binding; note: % is set by controls: 0 for no effect and ±100 for the full control effect; nearly all actives have a fitted effect of over 60% in size
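First, the protein-peptide complex forms for 30 min at room temperature (L3MBTL1 50 nM, biotinylated H3K9me1 peptide 75 nM). Next, compounds are pin-transferred and incubated 30 min. Finally, AlphaScreen beads are added and read after 30 min.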
BAZ2B inh – qHTS Assay for Inhibitors of BAZ2B | AlphaScreen BAZ2B-H3K14Ac peptide displacement | Potency, µM (series often up to 114 µM), inactives show top-dose activity change, negative = inhibition, hits mostly inhibitors | hit rate 4.4% among 360,000 | AID 504333, 2011; note: % is set by controls: 0 for no effect and ±100 for the full control effect; nearly all actives have a fitted effect of over 60% in size
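Protein-peptide AlphaScreen: BAZ2B 50 nM, b-H3K14Ac 50 nM, 1x PBS pH 7.4 + 0.01% Tween-20. Preincubation 30 min RT; cpd 30 min RT (top 110 uM); beads 20 min RT, light-protected.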
JMJD2A Tudor – qHTS Assay for Inhibitors of JMJD2A-Tudor Domain | AID 504339, 2011 | AlphaScreen JMJD2A-Tudor / H3K4me3 peptide binding | Lysine-specific demethylase 4A (Homo sapiens), O75164 | Potency, µM (series often up to 114 µM), inactives show at the top dose activity change, negative = inhibition, hits mostly inhibitors | hit rate 4.4% among 390,000; note: % is set by controls: 0 for no effect and ±100 for the full control effect; nearly all actives have a fitted effect of over 50% in size
G9a inh – qHTS Assay for Inhibitors of Histone Lysine Methyltransferase G9a; Histone-lysine N-methyltransferase EHMT2 (Homo sapiens), Q96KQ7; G9a H3K9 monomethylation, AlphaScreen, 2 h; Potency, µM (titrated, usually from 102 µM), without a hit: at the highest dose activity, negative = inhibition, actives largely listed as inhibitors; hit rate 8.8% among 350,000; note: % is set by controls: 0 for no effect and ±100 for the full control effect; nearly all actives have a fitted effect of over 75% in size
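Using a bead-based AlphaScreen, monomethylated H3K9 product from 2 h room-temperature reactions (G9a 20 nM, peptide 500 nM, SAM 20 uM) was detected with 0.5 ug/mL rabbit anti-H3K9me1 antibody.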
The depositor's hits bear a star; ! = not confirmed by another sample; [ ] = remark or other dose. A selection: hits, their analogues and other compounds. The true share with any hit is near 11%. Calls come from the whole dose curve; as a rule, active = well fitted inhibition curve with a large enough effect; inconclusive = small, poorly fitted or top-dose-only effect; inactive = no such curve, though single readings can be large or run the other way. Potency is the fitted concentration of half-maximal effect.

`O=[N+]([O-])c1ccccc1S(=O)(=O)N1CCN(c2ccccc2)CC1` gave HP1b chromo inh 5.0%, L3MBTL1 inh -28.5%, BAZ2B inh inconclusive, JMJD2A Tudor inconclusive and G9a inh 2.6%.
`CN(C)c1ccc(/C=N/NC(=O)c2ccccc2O)o1` gave HP1b chromo inh 8.9%, BAZ2B inh 2.5%, JMJD2A Tudor -21.1% and G9a inh 28.2µM*.
O=C1c2ccccc2C(=O)N1c1cccc(-c2csc(Nc3ccc4c(c3)OCO4)n2)c1 was read as L3MBTL1 inh -29.5%, BAZ2B inh inconclusive and G9a inh 8.91µM*.
O=C(NC(C(=O)N/N=C/c1cc([N+](=O)[O-])ccc1O)c1n[nH]c(=O)c2ccccc12)c1ccccc1 (centres undefined) was read as HP1b chromo inh 4.1%, BAZ2B inh 31.6µM*, JMJD2A Tudor 44.7µM* and G9a inh inconclusive.
Cc1cc(C)n2nc(-c3ccc(Cl)cc3)cc2n1 was read as HP1b chromo inh 53.8%, BAZ2B inh 11.8%, JMJD2A Tudor 4.0% and G9a inh 59.4%.
`COc1ccccc1OCc1nc(C#N)c(N2CCCC2)o1` gave HP1b chromo inh -4.0%, L3MBTL1 inh -29.6%, BAZ2B inh -35.1%, JMJD2A Tudor -20.7% and G9a inh 5.2%.
For Cc1ccc2c(C)c(C(=O)N3CCN(Cc4ccc5c(c4)OCO5)CC3)oc2c1C the results were HP1b chromo inh 0.3%, BAZ2B inh inconclusive, JMJD2A Tudor -33.3% and G9a inh 50.1µM*.
Cc1ccc2nc(-c3ccccn3)c(Nc3ccccc3C)n2c1 was read as HP1b chromo inh -21.1%, BAZ2B inh 20µM*, JMJD2A Tudor 44.7µM*! and G9a inh inconclusive.
`CCOC(=O)c1cc2c(=O)n3ccccc3nc2n(CCOC)c1=NC(=O)c1ccncc1` gave HP1b chromo inh 28.2%, L3MBTL1 inh -0.2%[11.4 µM], BAZ2B inh 2.8%, JMJD2A Tudor -17.4% and G9a inh -4.1%[12.7 µM].
CCN(Cc1ccccc1)C(=O)C1CCN(Cc2ccc(SC)cc2)CC1 was read as HP1b chromo inh inconclusive, L3MBTL1 inh -7.5%, BAZ2B inh -22.5%, JMJD2A Tudor 20µM* and G9a inh -0.4%.
CC(C)c1ccc(NC(=O)CCCc2nc(-c3ccc(Cl)cc3)no2)cc1 was read as HP1b chromo inh 41.2%, BAZ2B inh -32.2%, JMJD2A Tudor -2.6% and G9a inh -3.2%[59 µM].
Cc1ccccc1NC(=O)c1ccc(F)c(S(=O)(=O)N(C)C2CCCCC2)c1 was read as HP1b chromo inh 25.4%, BAZ2B inh -3.3%, JMJD2A Tudor -16.2% and G9a inh 6.8%[59 µM].
Screening COc1ccc(NS(=O)(=O)c2ccc3[nH]c4c(c3c2)CCCCC4)cc1 returned HP1b chromo inh inconclusive, BAZ2B inh 2.0%[57.1 µM], JMJD2A Tudor 31.6µM* and G9a inh inconclusive.
For Cn1cccc1/C=C1\SC(=S)N(NC(=O)c2cccc(Cl)c2)C1=O the results were HP1b chromo inh inconclusive, L3MBTL1 inh -15.8%, BAZ2B inh 28.2µM*, JMJD2A Tudor 28.2µM* and G9a inh 22.4µM*.
CC(=O)N1N=C(c2c(-c3ccccc3)c3cc(Br)ccc3[nH]c2=O)CC1c1ccco1 (centres undefined) was read as HP1b chromo inh 39.7%, L3MBTL1 inh -7.9%, BAZ2B inh -18.5%, JMJD2A Tudor -28.3% and G9a inh 50.1µM*.
For Cc1csc(CN(C)C(=O)CC2C(=O)NCCN2Cc2ccc(Cl)c(F)c2)n1 (centres undefined) the results were HP1b chromo inh 39.7%, BAZ2B inh -22.0%, JMJD2A Tudor -10.4% and G9a inh 39.8µM*.
COCCn1c(C)c(C)c2c(NCCc3ccccc3)ncnc21 was read as HP1b chromo inh inconclusive, BAZ2B inh 28.2µM*, JMJD2A Tudor 17.8µM* and G9a inh 28.2µM*.
For COCCn1c(SCC(=O)Nc2sccc2C(N)=O)nc2cc(Cl)ccc2c1=O the results were HP1b chromo inh 15.2%, L3MBTL1 inh -8.5%, BAZ2B inh -35.1%, JMJD2A Tudor -15.5% and G9a inh 44.7µM*.
For O=C(c1ccco1)N(Cc1cccc([N+](=O)[O-])c1)c1ccc(Br)cc1 the results were HP1b chromo inh -2.2%, L3MBTL1 inh -16.8%, BAZ2B inh 50.1µM* and JMJD2A Tudor inconclusive.
Cc1nc2cc(C(F)(F)F)ccc2n1CCNc1nc(-c2ccc(F)cc2)cs1 was read as HP1b chromo inh 3.3%, L3MBTL1 inh 6.3%, BAZ2B inh inconclusive, JMJD2A Tudor inconclusive and G9a inh 28.2µM*.
Screening Cc1c(N=C(N)/N=C(\N)Nc2ccc(Br)cc2)c(=O)n(-c2ccccc2)n1C returned HP1b chromo inh 13.1%, L3MBTL1 inh 8.4%, BAZ2B inh 14.3%, JMJD2A Tudor 31.6µM* and G9a inh 42.6%[59 µM].
COc1cccc(-c2nc(CCl)cs2)c1OC was read as HP1b chromo inh 60.0%, L3MBTL1 inh -3.0%, BAZ2B inh inconclusive, JMJD2A Tudor 50.1µM* and G9a inh 22.4µM*.
N#Cc1nc(-c2cccs2)oc1NCCN1CCOCC1 was read as HP1b chromo inh 0.2%, L3MBTL1 inh -1.1%, BAZ2B inh -1.6%, JMJD2A Tudor inconclusive and G9a inh -9.3%.
For COc1ccc(C(=O)NCc2ccc3c(c2)CCN3C(C)=O)c(OC)c1 the results were HP1b chromo inh 20.4%, BAZ2B inh -4.6%, JMJD2A Tudor -9.0% and G9a inh 1.4%[59 µM].
Screening Cc1ccc(C(=O)N=c2sccn2C)o1 returned HP1b chromo inh 16.5%, BAZ2B inh -2.7%, JMJD2A Tudor -7.6% and G9a inh inconclusive.
Screening COc1ccc(S(=O)(=O)N2CCCOC2CNC(=O)C(=O)NCCCn2ccnc2)cc1 (centres undefined) returned HP1b chromo inh 20.5%, L3MBTL1 inh 5.1%, BAZ2B inh 79.4µM*, JMJD2A Tudor -12.5% and G9a inh 6.3%.
`Cc1ccc(NC(=O)N2CCN(c3nnc(C)c4c(C)n(-c5ccc(Cl)cc5)nc34)CC2)c(C)c1` gave HP1b chromo inh 6.3%, BAZ2B inh -4.0%, JMJD2A Tudor -10.7% and G9a inh 15.7%[59 µM].
Screening CCOCCc1nnc(NC(=O)C(=O)c2cc(C)n(-c3ccc(C)c(C)c3)c2C)s1 returned HP1b chromo inh 28.0%, BAZ2B inh 4.2%, JMJD2A Tudor -10.9% and G9a inh inconclusive.
CC(=O)N/C(=C\c1ccccc1)C(=O)NC(C)C(=O)O (centres undefined) was read as HP1b chromo inh 20.1%, L3MBTL1 inh 1.5%, BAZ2B inh -21.2%, JMJD2A Tudor -2.2% and G9a inh 56.2µM*.
